Hit rate of the full screen: of about 69,000 compounds, about 8,600 (12%) showed an effect of 50% or more. The list comes from a sample in which strong results are over-represented; it also holds similar structures and randomly drawn compounds.
These compounds were tested on Plasmodium berghei (assay: Screen against P. berghei liver stage (PbLuc), transformed with Luciferase, at 10uM). Details: tested at 10 uM.
Type: functional, HepG2

SMILES	INHIBITION
COC(=O)c1ccccc1C(=O)N(CCN(C)C)Cc1sccc1C	8.03%
O=C(CCCNc1ncccn1)Nc1ccc(Cn2cncn2)cc1	45.9%
CN(C)c1nccnc1C1CCN(C(=O)C2(C)CCCCN2C)CC1 (configuration not stated)	28.6%
CN(C)Cc1ccnc(C2CCCN2Cc2ccc(F)cn2)n1 (configuration not stated)	63.4%
Cc1ccc(S(=O)(=O)NC(=O)CCOCC(C)C)s1	55.9%
CC(C)Nc1ncnc2c1CCN(C(=O)CCc1ccccc1)CC2	61.4%
Cc1nc2ccccc2n1CCNCc1cccc(C#N)c1	17.5%
Cn1ccnc1C1(O)CCN(C(=O)Cc2ccccc2)CC1	7.635%
CC(=O)c1sc(Nc2ccc(Cl)cn2)nc1C	-9.27%
O=C(c1ccc(-n2cccn2)c(F)c1)N1CCCN2CCCC2C1 (configuration not stated)	49.1%
Cc1nccn1CCC(=O)N1CCC2(CCC(=O)N(CC3CC3)C2)CC1	42.5%
N#Cc1ccc(CNC(=O)NC2CCN(c3ncccn3)CC2)cc1	23.3%
CCCOc1cc(C)ccc1NC(=O)NCCNC(C)=O	1.06%
OC(COCc1ccccc1Cl)CN1CCC(c2ccn[nH]2)CC1 (configuration not stated)	48.2%
CCSCc1cccc(NC2CCN(C)C2=O)c1 (configuration not stated)	52.5%
COc1cccc(OCCc2nnc(NC(C)=O)s2)c1	-8.9%
Cc1ccc(CC(=O)N2CCCC(n3nc(C)cc3C)C2)cn1 (configuration not stated)	5.03%
O=S(=O)(CCN1CCCCC1Cn1cncn1)c1ccccc1 (configuration not stated)	-8.11%
CN1CCO[C@@H]2CN(S(=O)(=O)c3ccccc3F)CC[C@@H]2C1	21.7%
CC1CCN(CCCNC(=O)c2ccc(N(C)S(C)(=O)=O)cc2Cl)CC1	79.2%
Cc1cc(CCC(=O)N2CCCC2)nc(C2CCCN2)n1 (configuration not stated)	24.8%
Cc1ccc(N2CCC3(CC2)CCN(C2CCOC2)CC3)nn1 (configuration not stated)	8.85%
Cc1cnn(Cc2cc(F)ccc2F)c1NC(=O)C1COCCO1 (configuration not stated)	2.01%
NC(=O)c1ccc(CN2CCCC(N3CCCCCC3)C2)cc1 (configuration not stated)	22%
Cc1cnn(CC2CCCCN2Cc2nccn2CC(F)(F)F)c1 (configuration not stated)	-61.4%
Cc1ccsc1CN1CC[C@H]2OCC[C@@]2(C(=O)N2CCCO2)C1	37.2%

SMILES	INHIBITION
CN(Cc1ccco1)C(=O)C1CCCc2ccccc21 (configuration not stated)	50.5%
Cc1nc(NC(=O)N[C@H](CO)c2ccccc2)sc1C	7.3%
O=C(C1CC1)N1CCCC1C1CCN(Cc2ccccc2)CC1 (configuration not stated)	-12.6%
CCOCC(=O)NC1(c2nc(C)cs2)CCCC1	25.2%
CCN(Cc1ccccc1)Cc1nc2c(cnn2C)c(=O)[nH]1	-51.5%
N[C@@H]1c2ccccc2C2(CCN(c3ncccc3C(F)(F)F)CC2)[C@H]1O	86.6%
Cc1ccc(S(=O)(=O)c2ncccc2CN2CCCCC2)cc1	45.2%
Cn1ccc2c(-c3cc(N4CCOCC4)ncn3)ccnc21	-3.96%
Cn1cc(C2SCC(=O)Nc3c2c(=O)[nH]n3C2CCOCC2)cn1 (configuration not stated)	-70.7%
Cc1nc(O)cc(CN2C[C@H](NC(=O)C3CCCC3)[C@@H](C3CC3)C2)n1	-69.6%
COc1ccc(CNc2cccnc2-n2cccn2)cc1OC	23.9%
c1csc(CN2CCO[C@H]3[C@H](OCC4CCCC4)CC[C@@H]32)n1	41.2%
CC1CN(C)CCN1C(=O)Nc1nc(-c2ccc[nH]2)cs1 (configuration not stated)	6.33%
O=C(c1nc2c(o1)CN(CC1CCC1)C2)N1CCCC1	-15.6%
Cc1cc(C(=O)NC(C)c2nnn[nH]2)c2ccc(C)c(C)c2n1 (configuration not stated)	-11.6%
c1nc2c(c(NCCCn3cncn3)n1)CCN(CC1CCOC1)CC2 (configuration not stated)	31.6%
CCCc1nc(N(C)CCN2CCCCCC2)c2cnn(C)c2n1	53%
Cc1cc(C(=O)N2CCS(=O)(=O)CC2)c(C)o1	-9.21%
CC(C)C(Sc1nncn1C1CC1)C(=O)NCc1cccnc1 (configuration not stated)	-38%
Cc1cccc(S(=O)(=O)N2C[C@@H]3C[C@H](C(=O)NCC4CC4)[C@H](C2)O3)c1	2.4%
O=C(c1ccccn1)N1CCC2(COc3ncccc3S(=O)(=O)N2)C1 (configuration not stated)	67.3%
O=C(C1CC1)N1CCC2(CC1)COCCN2Cc1ccc(F)cc1	68.4%
O=C(c1ccccn1)N1CCCN(Cc2nnc(C3CC3)o2)CC1	-57.4%
O=C(Cn1ccc2ccccc21)NCc1cc(N2CCOCC2)ncn1	12.8%
COc1cccc(C2CC(=O)Nc3nc(N4CCCCC4)sc32)c1OC (configuration not stated)	19.3%
FC(F)(F)CCc1ccnc(NCc2csc(N3CCOCC3)n2)n1	69%
